Measured values reported in PubChem BioAssay (NCI).
Compounds without any hit were thinned out: in the full panel of roughly 79,000, 15% have a hit. Unmarked numbers belong to inactive results. Calls of active or inactive are those of the source. Rule as the data show it: active = growth inhibition above about 70%; inactive = the rest.

Tests used:
[1] = NCI Yeast Anticancer Drug Screen. Data for the rad50 strain (AID 155);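 also: 0% = growth of vehicle-only cultures of the same strain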; details: S. cerevisiae rad50 strain growth inhibition, stronger effect = higher value
Method in brief: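 Growth of the mutant yeast was measured after compound exposure and referenced to vehicle-treated cultures.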

[2] = NCI Yeast Anticancer Drug Screen. Data for the mec2-1 strain (AID 157); details: S. cerevisiae mec2-1 strain, stronger effect = higher value
Method in brief: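 Cells of the genetically defined mec2-1 yeast strain are incubated with test compound. Inhibition of growth is calculated against vehicle-treated controls.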

[3] = NCI Yeast Anticancer Drug Screen. Data for the sgs1 mgt1 strain (AID 161);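 also: 0% = growth of cultures given vehicle only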; details: S. cerevisiae sgs1 mgt1 strain, stronger effect = higher value
Method in brief: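 Genetically altered yeast, compound exposure, growth inhibition relative to vehicle.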

[4] = NCI Yeast Anticancer Drug Screen. Data for the cln2 rad14 strain (AID 165);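 also: 0% = growth equal to vehicle treated cultures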; details: S. cerevisiae cln2 rad14 strain, stronger effect = higher value
Method in brief: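 The screen exposed genetically defined yeast (cln2 rad14) to test compounds and scored growth inhibition relative to vehicle-treated controls.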

[5] = NCI Yeast Anticancer Drug Screen. Data for the bub3 strain (AID 167); details: S. cerevisiae bub3 mutant strain, stronger effect = higher value
Method in brief: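 Whole-cell yeast assay. The mutant strain was incubated with compounds, and growth inhibition was determined by comparison with vehicle-treated cells.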

[6] = NCI Yeast Anticancer Drug Screen. Data for the mlh1 rad18 strain (AID 175); details: S. cerevisiae mlh1 rad18 strain growth inhibition, stronger effect = higher value
Method in brief: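 Compound-treated yeast growth, normalised to vehicle controls. Strain bears defined DNA repair mutations.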

[7] = at 5.0 µM (retest, dose inferred, filed as 0.5)
[8] = at 50.0 µM (retest, dose inferred, filed as 5.0)

Row | SMILES | growth inhibition [1, 7] [%] | growth inhibition [1, 8] | growth inhibition ([1]; at 50.0 µM) | growth inhibition [2, 7] [%] | growth inhibition [2, 8] | growth inhibition ([2]; at 50.0 µM) | growth inhibition [3, 7] [%] | growth inhibition [3, 8] | growth inhibition ([3]; at 50.0 µM) | growth inhibition [4, 7] [%] | growth inhibition [4, 8] | growth inhibition ([4]; at 50.0 µM) | growth inhibition [5, 7] [%] | growth inhibition [5, 8] | growth inhibition ([5]; at 50.0 µM) | growth inhibition [6, 7] [%] | growth inhibition [6, 8] | growth inhibition ([6]; at 50.0 µM)
1 | FC(F)(F)c1ccc(Nc2ccc(C(F)(F)F)cc2)cc1 | 9 | 100% (active) | 99.6% (active) | -17 | 100% (active) | 99.8% (active) | 12 | 100% (active) | 99.6% (active) | -5 | 100% (active) | 99.6% (active) | -3 | 99% (active) | 99.7% (active) | 12 | 100% (active) | 99.8% (active)
2 | CCN(CCO)CC1OC(OC)C2OC(C)(C)OC12 (stereo not given) | -1 | 83% (active) | 10% | 0 | 91% (active) | 2.55% | -2 | 84% (active) | -0.9% | -3 | 83% (active) | 85.8% (active) | -2 | 89% (active) | 24.5% | -1 | 90% (active) | 35.7%
3 | CCc1[nH]c2ccccc2c1C(c1c(CC)[nH]c2ccccc12)C1CCCCC1=O (stereo not given) | 1 | 91% (active) | 93.2% (active) | -8 | 97% (active) | 88.8% (active) | -10 | 96% (active) | 92.2% (active) | 0 | 95% (active) | 95.2% (active) | 0 | 95% (active) | 79.8% (active) | -9 | 97% (active) | 95.6% (active)
4 | CCN1C2=NCCN2S(=O)(=O)c2ccccc21 | 5 | 11% | -14.4% | 9 | 9% | -4.45% | 8 | 14% | -27.9% | 14 | 10% | -20.6% | 13 | 11% | -22.1% | 20 | 13% | -5.3%
5 | CC(=O)N1C=C2CCC3c4ccccc4NC3C2CC1 (stereo not given) | -2 | 15% | 33.2% | 1 | 4% | 4.05% | -4 | 13% | 34.5% | -51 | 0% | -29.1% | -11 | 47% | -4.6% | -7 | -2% | 19.1%
6 | CCOC(=O)c1cc(Cc2ccccc2)c(=O)n(C)c1-c1ccccc1 | 4 | 75% (active) | 72% (active) | -3 | 83% (active) | 3.1% | 0 | 85% (active) | 93% (active) | 7 | 46% | -5.4% | 5 | 84% (active) | 85.3% (active) | 2 | 86% (active) | 50.1%
7 | CC(C)=CCC/C(=C/CC/C(C)=C/CCc1ccoc1)C(=O)O | -5 | 20% | 72.8% (active) | 3 | 26% | 44.1% | -9 | 41% | 59.4% | 17 | 73% (active) | 42.7% | -9 | 64% | 53% | 2 | 35% | 62.3%
8 | CCOCCNc1ncnc2c1cnn2C | 2 | -5% | -1.1% | -4 | -3% | -18.4% | -16 | -6% | 13.1% | -5 | -1% | -0.35% | 0 | 2% | 8% | 3 | -1% | 39%
9 | CC(C)S(=O)(=O)ON1C(=O)c2ccc(N(C)C)cc2C1=O | 14 | 35% | 91.7% (active) | 14 | 33% | 81.8% (active) | 16 | 34% | 61.3% | 24 | 42% | 95.4% (active) | 17 | 48% | 73.4% (active) | 16 | 40% | 97.5% (active)
10 | O=S(=O)(CC(Br)Br)c1ccccc1 | 13 | 99% (active) | 99.5% (active) | 18 | 100% (active) | 98.5% (active) | 3 | 99% (active) | 41% | 7 | 99% (active) | 74.8% (active) | 34 | 99% (active) | 99.5% (active) | 11 | 99% (active) | 30.9%
